# The list is not random: actives were taken first. Their share in the collection is about 4.1%.
# FAS-TE inh = inhibitors of human fatty acid synthase thioesterase domain; P49327; recombinant FAS-TE, OMFH fluorogenic substrate, fluorescence endpoint; inhibition, % at 15 µM; hit rate 0.67% among 360,000; AID 602261;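 active = compounds whose normalised, plate-corrected inhibition of enzyme fluorescence in the single-dose primary screen is 50% or more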;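 note: 0% = DMSO with enzyme and 100% = substrate without enzyme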
# MIN6 prolif = MIN6 beta-cell proliferation induction | AID 2380 | proliferation, % at 10 µM | hit rate 0.29% among 330,000 | MIN6 cells proliferation, ATPlite luminescence, 48 h; cells starved in 0.2% serum; 100% = growth in 10% serum;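 active = compounds whose signal lies at least 3.5 SD above the mean of all wells on their plate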;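 note: 0% = DMSO-treated cells in low-serum medium and 100% = 10% serum control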
# MPTP inh = permeability transition pore inhibition; isolated mouse mitochondria, Ca2+ swelling absorbance, 30 min; hit rate 1.4% among 360,000; inhibition, % at 10 µM;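 active = inhibition of 50% or more, scaled per plate between neutral and stimulator controls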;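 note: 0% = DMSO wells given calcium and 100% = 1 mM EGTA wells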
# GRIN3A LBD mod = modulates the human NR3A ligand-binding domain. NR3A LBD differential scanning fluorimetry, Tm shift; 0% = protein alone, 100% = glycine-bound protein. Tm shift relative to glycine control, % at 25 µM. hit rate 2.5% among 340,000;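 active = melting temperature shift of at least 10% of the positive control shift, at one fixed dose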
# pCIP destab = compounds decreasing mouse p/CIP protein stability; AID 1984; Q05BA5; hit rate 0.01% among 290,000; decrease of EGFP signal, % at 10 µM; F442A p/CIP-EGFP cells, EGFP fluorescence, 16 h;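 active = EGFP signal decrease of at least 30% at 10 µM or well 3 SD below plate mean, unless failing retest; inactive = the rest, including hits failing retest or dose response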
# Target sequence (Q05BA5 1-1403): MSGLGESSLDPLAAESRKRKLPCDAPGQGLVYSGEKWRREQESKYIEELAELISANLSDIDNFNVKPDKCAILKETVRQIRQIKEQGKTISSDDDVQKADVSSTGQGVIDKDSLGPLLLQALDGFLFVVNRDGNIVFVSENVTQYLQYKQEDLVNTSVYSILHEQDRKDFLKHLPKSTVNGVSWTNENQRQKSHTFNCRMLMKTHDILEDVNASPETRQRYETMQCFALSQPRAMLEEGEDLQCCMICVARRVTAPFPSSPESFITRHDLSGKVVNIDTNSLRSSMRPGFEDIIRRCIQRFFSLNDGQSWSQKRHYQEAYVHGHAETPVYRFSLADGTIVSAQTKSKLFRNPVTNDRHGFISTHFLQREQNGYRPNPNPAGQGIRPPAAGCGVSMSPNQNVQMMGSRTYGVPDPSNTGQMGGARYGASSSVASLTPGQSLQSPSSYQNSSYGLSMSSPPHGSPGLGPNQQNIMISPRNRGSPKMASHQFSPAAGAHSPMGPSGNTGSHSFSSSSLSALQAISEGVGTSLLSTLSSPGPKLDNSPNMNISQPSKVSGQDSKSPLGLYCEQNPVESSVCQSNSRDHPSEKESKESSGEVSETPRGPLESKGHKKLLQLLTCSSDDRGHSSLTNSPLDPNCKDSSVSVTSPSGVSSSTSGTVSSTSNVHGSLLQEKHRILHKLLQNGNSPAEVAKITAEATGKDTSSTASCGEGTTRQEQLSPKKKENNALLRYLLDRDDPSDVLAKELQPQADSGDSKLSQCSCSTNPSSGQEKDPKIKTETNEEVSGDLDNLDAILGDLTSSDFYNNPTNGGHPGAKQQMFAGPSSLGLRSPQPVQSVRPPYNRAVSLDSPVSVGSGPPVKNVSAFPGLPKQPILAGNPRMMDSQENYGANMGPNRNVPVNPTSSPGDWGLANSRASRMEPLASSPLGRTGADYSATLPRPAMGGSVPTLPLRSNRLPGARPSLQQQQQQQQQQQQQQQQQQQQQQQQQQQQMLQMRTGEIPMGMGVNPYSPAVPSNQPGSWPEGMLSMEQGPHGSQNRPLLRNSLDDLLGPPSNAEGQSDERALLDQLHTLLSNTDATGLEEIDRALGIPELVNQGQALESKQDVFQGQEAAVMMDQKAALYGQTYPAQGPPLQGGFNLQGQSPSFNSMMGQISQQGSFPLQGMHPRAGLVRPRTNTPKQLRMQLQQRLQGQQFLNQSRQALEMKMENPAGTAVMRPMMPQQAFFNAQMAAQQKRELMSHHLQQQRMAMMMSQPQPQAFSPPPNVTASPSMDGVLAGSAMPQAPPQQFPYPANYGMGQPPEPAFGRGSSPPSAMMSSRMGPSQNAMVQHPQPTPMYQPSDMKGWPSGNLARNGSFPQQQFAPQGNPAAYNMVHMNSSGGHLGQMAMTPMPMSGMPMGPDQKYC
# Active calls of the source: *; / = no result given.
SMILES,FAS-TE inh,MIN6 prolif,MPTP inh,GRIN3A LBD mod,pCIP destab
Oc1ccc(N=Nc2n[nH]c(-c3ccc(Br)cc3)n2)cc1,-2,/,2,27*,4
CC(C)(C)[C@@H]1C=C(C(=O)N2CCN(Cc3ccc4c(c3)OCO4)CC2)O[C@H](OCc2ccc(CO)cc2)C1,14,-5,0,1,-13
O=C(C[C@H]1C(=O)N(CCc2ccccc2)C[C@@H]1c1ccccc1)Nc1ccccc1,-4,/,-1,/,/
CN(Cc1ccccc1)C(=O)CN1CCN(S(=O)(=O)c2ccccc2F)CC1,-4,/,-2,/,/
O=C(Cc1ccc(Cl)cc1)Nc1ccccc1Sc1ccccc1,44,0,10,15*,-14
COc1ccc(-c2oc3c4c(cc(OC)c3c(=O)c2CC=C(C)C)OC(C)(C)C=C4)c(OC)c1,/,-6,/,/,/
CC(=O)c1cccc(NC(=O)Nc2ccc3c(c2)CCC3)c1,-4,-4,34,22*,-9
CN1CCN(S(=O)(=O)c2cccc(C(=O)N(C)Cc3cccs3)c2)CC1,-1,1,-1,0,/
CCn1c(C(C)NC(=O)c2cccs2)n[nH]c1=S (stereo unspecified),-4,0,-5,10*,-3
CC(C)(C)OC(=O)NCCCCCNC(=O)c1[nH]cnc1C(=O)N[C@@H](CCCCNC(=O)OC(C)(C)C)C(=O)OC(C)(C)C,68*,-7,-3,3,-23
COc1ccc(OC)c2c1sc(=NC(=O)c1ccco1)n2C,12,4,0,16*,-11
O=C(O)CCCCCn1c(SCC(=O)c2ccc(O)c(O)c2)nc2ccsc2c1=O,-7,-1,1,2,5
CN(Cc1ccccc1)C(=O)Cn1nnc(-c2ccccc2)c1COc1ccc2ccccc2c1,19,/,1,/,/
COc1ccc(NC(=O)/C=C/c2ccc(OC)c(OC)c2)cn1,-1,-1,0,-17,-5
CC(NC(=O)c1ccccc1NS(C)(=O)=O)c1ccccc1 (stereo unspecified),-7,-3,-4,20*,-1
CN(Cc1cn(Cc2cccc(C(F)(F)F)c2)nn1)C1CN(Cc2cn(Cc3cccc(C(F)(F)F)c3)nn2)S(=O)(=O)C1 (stereo unspecified),6,/,1,/,/
O=C(Nc1ccccc1)c1nc[nH]c1C(=O)NCCCCCCNC(=O)c1[nH]cnc1C(=O)Nc1ccccc1,6,-6,0,14*,/
CC1(C(=O)Nc2ccc(Cl)cc2)Cc2c(-c3cccc(C(F)(F)F)c3)ccnc2O1 (stereo unspecified),22,/,0,/,/
Cc1ccccc1NC(c1cccc(Cl)c1)c1nnnn1C1CCCCC1 (stereo unspecified),-4,-1,1,13*,4
OC1CCN(c2c3c(nc4cc(-c5cccc(F)c5)nn24)CCCC3)CC1,6,-2,0,-3,-2
Nc1c2c(nc3ccc(Br)cc13)N(C1CCCCC1)CC2,/,-5,/,/,-9
CC(=O)Nc1ccc(N2S(=O)(=O)c3ccccc3S2(=O)=O)cc1,-10,-3,-2,11*,4
CCOc1ccc(C(=O)NC(=S)Nc2cccc(NC(=O)c3ccco3)c2)cc1[N+](=O)[O-],28,0,2,16*,-5
Cc1ccc2nc(-c3ccccc3)cn2c1,-8,-6,0,-1,-10
CC(=O)c1cccc(Nc2nc(-c3ccccc3)nc3ccccc23)c1,13,-1,15,23*,-8
SMILES,FAS-TE inh,MIN6 prolif,MPTP inh,GRIN3A LBD mod,pCIP destab
O=C(CSc1ccccc1)Nc1ccc(-c2nc3ccccc3[nH]2)cc1,-5,-2,0,33*,-1
COc1ccc(CCNC(=O)CCCn2c(=S)[nH]c3cc4c(cc3c2=O)OCO4)cc1OC,-2,/,0,/,/
O=C(N/N=C/c1ccc(OCc2ccccc2)cc1)c1ccco1,1,-3,2,13*,10
CCOCc1nnc(NC(=O)c2cc(C(=O)OC)cc([N+](=O)[O-])c2)s1,11,1,-1,3,-5
CCCCCCN1CCN(C2CN(Cc3cn(Cc4ccc(C)cc4)nn3)S(=O)(=O)C2)CC1 (stereo unspecified),11,/,1,/,/
O=C(Nc1cccc(S(=O)(=O)Nc2ccccc2Cl)c1)c1ccc(N2CCCC2)c([N+](=O)[O-])c1,32,-2,10,11*,-24
O=C(Nc1cc(Cl)ccc1O)c1cc2n(n1)C(C(F)(F)F)CC(c1ccc3c(c1)OCO3)N2 (stereo unspecified),10,-3,2,23*,8
O=C(Nc1ncnc2c1C(c1ccccc1)c1c(ccc3ccccc13)O2)c1ccccc1 (stereo unspecified),96*,-6,-2,-25,/
O=C(Nc1ccc(F)cc1)Nc1nnc(Cc2ccccc2)s1,1,-4,19,-3,-5
Nc1ccn([C@@H]2O[C@H](CNCc3ccc(C#CCCO)cc3)[C@@H](O)[C@H]2O)c(=O)n1,-7,/,0,/,/
CC[C@@H]1Cc2[nH]c(=O)[nH]c(=O)c2[C@H](c2ccc(Cl)cc2)O1,-9,/,1,/,/
COc1ccc2c(c1)[C@H]1[C@H](CO2)[C@H](c2ccccc2)[C@]2(C)C(=O)Nc3cc(Cl)ccc3C(=O)N12,89*,-9,-1,-3,/
COCc1c(C(=O)N/N=C/c2cccc3ccccc23)nnn1-c1nonc1N,-4,0,0,31*,18
CC(C)NC(=O)Nc1ccc2c(c1)C(=O)N([C@H](C)CO)C[C@H](C)[C@@H](CN(C)S(=O)(=O)c1ccccc1)OCCCC[C@@H](C)O2,-6,/,-2,/,/
COc1cccc(N/C(SCc2ccccc2Cl)=C(/C#N)C(=O)NCc2cccs2)c1,30,0,0,13*,1
OCc1cccc(-c2cnc3c(Nc4cccc(OC(F)(F)C(F)F)c4)nccn23)c1,13,/,2,/,/
O[C@@H]1C[C@H](c2ccccc2)N(CC2CCCCC2)C[C@H]1n1cc(C2CC2)nn1,2,/,-1,/,/
COC(=O)c1c(NC(=O)COC(=O)c2ccc(NC(=O)CC#N)cc2)sc2c1CCCCC2,12,-6,7,19*,-34
CCN1C(=O)CC2CCCC1C2 (stereo unspecified),-2,/,1,11*,/
O=C(NC(=S)Nc1nc(-c2ccc(Br)cc2)cs1)c1ccco1,1,-4,2,30*,15
CCOc1ccc(NC(=O)C2=C(C)NC(=S)NC2c2ccc(O)c(OC)c2)cc1 (stereo unspecified),-6,1,1,13*,-10
CN(Cc1c(C(=O)N/N=C/c2c(F)cccc2Cl)nnn1-c1nonc1N)c1ccccc1,28,-5,-1,14*,-4
CC(C)(C)c1ccc(NC(=O)CSc2nnc(-c3n[nH]c4ccccc34)o2)cc1,-44,0,41,175*,0
CC(OC(=O)CN(C)S(=O)(=O)c1ccc(Cl)cc1)C(=O)Nc1ccc(N2CCOCC2)cc1 (stereo unspecified),-2,/,-1,-1,-1
CC(C)(C)c1cc(NC(=O)C2(C)CCN2C(=O)c2ccccc2CCc2ccccc2)no1 (stereo unspecified),20,/,0,/,/
Cc1ccc(-c2csc(Nc3ccccn3)n2)cc1,18,-3,0,-3,-4
Cc1ccc2nc(-c3ccc(NC(=O)CSc4ccccc4)cc3)[nH]c2c1,-6,-3,2,29*,-9

# Screening data deposited in PubChem BioAssay by Sanford-Burnham Center for Chemical Genomics.
